# Reference: PubChem BioAssay (Tox21)
# A number with no mark means an inactive call. Inconclusive results are not listed. A call without a number means that no potency is given here. Activity calls are given as the source filed them. Unless noted, calls follow the shape of the dose curve; as a rule, active = well fitted curve in the direction sought with a large enough effect in the repeat runs; inconclusive = weak or mixed curves; inactive = no such curve, though single readings can be large; an effect the other way counts as inactive or inconclusive.
# How the values were obtained:
# [1] = qHTS RealTime-Glo MT Cell Viability Assay in HEK293 cells - 8 hour (AID 1224887); also: nearly all actives have a fitted effect of over 50% in size; also: potency is read from the fitted curve at half-maximal effect
# Method in brief: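 HEK293 + NanoLuc + prosubstrate, 600 cells/well; 5 h, 37 C/5% CO2; compound 23 nL in DMSO by pintool; 37 C; luminescence read at 0, 8, 16, 24, 32 and 40 h time points.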
# [2] = A CellTox Green Cytotoxicity Assay to monitor cytotoxicity in HEK293 cells - 16 hour (AID 1224888); also: nearly all actives have a fitted effect of over 35% in size
# Method in brief: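 Tox21 screen in HEK293: membrane-impermeant cyanine dye fluoresces on binding dead-cell DNA; compound pinned 5 h post-seeding, plates held at 37 C, signal read repeatedly through 40 h.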
# [3] = qHTS RealTime-Glo MT Cell Viability Assay in HepG2 cells - 0 hour (AID 1224889); also: nearly all actives have a fitted effect of over 50% in size
# Method in brief: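 Cells + NanoLuc/prosubstrate dispensed (600 cells/well) → 5 h at 37 C/5% CO2 → compounds in DMSO transferred → 40 h incubation at 37 C, luminescence read at 0, 8, 16, 24, 32, 40 h.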
# [4] = A CellTox Green Cytotoxicity Assay to monitor cytotoxicity in HepG2 cells - 8 hour (AID 1224890); also: nearly all actives have a fitted effect of over 45% in size
# Method in brief: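 Measurements at 0, 8, 16, 24, 32 and 40 h of treatment captured CellTox Green fluorescence in HepG2 cells that had been co-plated with reagent and preincubated 5 h at 37 C/5% CO2.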
# [5] = qHTS assay to identify small molecule antagonists of the androgen receptor (AR) signaling pathway using the MDA cell line in the presence of 0.5 nM R1881 - cell viability counter screen (AID 1259242); also: nearly all actives have a fitted effect of over 45% in size; also: potency is read from the fitted curve at half-maximal effect
# Method in brief: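 Concentration-response screen of compounds for toxicity in MDA-kb2 reporter cells: 16 hr at 37C with 0.5 nM R1881, endpoint live-cell protease fluorescence measured in the reporter wells.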
# [6] = biological target: Estrogen receptor (Homo sapiens) (UniProt P03372); assay: qHTS assay to identify small molecule antagonists of the estrogen receptor alpha (ER-alpha) signaling pathway using the BG1 cell line in the presence of 0.1 nM 17-beta-estradiol (AID 1259244); also: nearly all actives have a fitted effect of over 50% in size; also: potency is read from the fitted curve at half-maximal effect
# Method in brief: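 Compounds were tested against 0.1 nM (final) 17beta-estradiol in VM7Luc4E2 cells, which express full-length ER-alpha and an ERE-luciferase reporter; luminescence was recorded following 22 h exposure.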
# [7] = qHTS assay to identify small molecule HDAC inhibitors (AID 1259364); also: potency is read from the fitted curve at half-maximal effect;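 also: wild-type HCT-116 cells with endogenous class I/II HDAC activity; nearly all actives have a fitted effect of over 45% in size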
# Method in brief: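 Screening used wild-type human colon HCT-116 cells incubated overnight, dosed with compounds for 2 hours, and assayed with a homogeneous luminogenic HDAC I/II reagent for 30 minutes at room temperature.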
# [8] = qHTS assay to identify small molecule HDAC inhibitors - cell viability counter screen (AID 1259365); also: series mostly up to about 92 µM; nearly all actives have a fitted effect of over 50% in size
# Method in brief: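 Viability readout: CellTiter-Glo luminescence. Wild-type HCT-116 cells, 2hr compound treatment following overnight attachment at 37 C.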
# [9] = qHTS assay to identify small molecule agonists of the sonic hedgehog signaling (Shh) pathway - cell viability counter screen (AID 1259366); also: nearly all actives have a fitted effect of over 50% in size; also: potency is read from the fitted curve at half-maximal effect
# Method in brief: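 Viability measured fluorometrically (CellTiter-Fluor, 1hr, 37C) in 3T3 Gli1-Luc reporter cells after 23hr compound exposure within a 24hr incubation at 37C/5% CO2.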
# [10] = qHTS assay to identify small molecule antagonists of the sonic hedgehog signaling (Shh) pathway - cell viability counter screen (AID 1259367); also: nearly all actives have a fitted effect of over 55% in size; also: potency is read from the fitted curve at half-maximal effect
# Method in brief: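 Cytotoxicity was assessed in parallel with Shh reporter activity by measuring live-cell protease fluorescence (CellTiter-Fluor) in NIH/3T3 cells stably carrying Gli1-Luc, treated with compound under conditioned medium stimulation for 23 hr plus 1 hr reagent incubation.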
# [11] = qHTS assay to identify small molecule antagonists of the sonic hedgehog signaling (Shh) pathway (AID 1259369; calls by dose curve; also: potency is read from the fitted curve at half-maximal effect; nearly all actives have a fitted effect of over 45% in size)
# Method in brief: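 NIH/3T3 stable Gli1-Luc clone, 2,000 cells/well, 4hr settle; cpd + conditioned medium 24hr; Luc reagent 30min RT; luminescence.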
# [12] = biological target: Estrogen receptor beta (Homo sapiens) (UniProt Q92731); assay: qHTS assay to identify small molecule agonists of the estrogen receptor beta (ER-beta) signaling pathway (AID 1259377; active = well fitted activation curve with a large enough effect in the signal ratio in the repeat runs, not every such curve was filed as active; the % refers to the signal ratio)
# Method in brief: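 A UAS-controlled beta-lactamase reporter in ER-beta-UAS-bla HEK293T cells reports receptor activation. Compounds act for 16 hr at 37C in 2% charcoal-stripped serum, and a FRET substrate is read by fluorescence after 2 hours.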
# [13] = qHTS assay to identify small molecule antagonists of the estrogen receptor alpha (ER-alpha) signaling pathway using the BG1 cell line in the presence of 0.1 nM 17-beta-estradiol - cell viability counter screen (AID 1259241); also: nearly all actives have a fitted effect of over 40% in size; also: potency is read from the fitted curve at half-maximal effect
# Method in brief: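 The cell line endogenously expresses full-length ER-alpha and carries four EREs driving luciferase. Cells are cultured 5 days hormone-free, treated 22 hr with compounds and 0.1 nM estradiol, then viability is read by fluorescence.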
# [14] = qHTS assay to identify small molecule agonists of the sonic hedgehog signaling (Shh) pathway (AID 1259368; calls by dose curve;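 also: NIH/3T3-derived 3T3Gli1-Luc cells carrying a stable Gli1-driven firefly luciferase reporter; series mostly up to about 92 µM; nearly all actives have a fitted effect of over 15% in size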)
# Method in brief: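 Hedgehog pathway agonism scored by increased firefly luciferase luminescence in 3T3Gli1-Luc cells treated 24 hr at 37 C; detection used a 30 min room-temperature reagent incubation.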
# [15] = biological target: Estrogen receptor beta (Homo sapiens) (UniProt Q92731); assay: qHTS assay to identify small molecule antagonists of the estrogen receptor beta (ER-beta) signaling pathway (AID 1259378; active = well fitted inhibition curve with a large enough effect in the signal ratio in the repeat runs, not every such curve was filed as active; the % refers to the signal ratio)
# Method in brief: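 ER-beta-UAS-bla HEK293T (GripTite) cells in 2% charcoal-stripped FBS medium were preincubated 6 hr at 37C, dosed with compound, then stimulated with 1 nM E2 (final) for 16 hr; beta-lactamase reporter read by B/G FRET fluorescence after 2 hr substrate loading.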
# [16] = qHTS RealTime-Glo MT Cell Viability Assay in HEK293 cells - 24 hour (AID 1224886)
# Method in brief: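 Tox21 10K qHTS, HEK293, 600 cells/well, RealTime-Glo reagent co-dispensed with cells; 5 h preincubation, compound by pintool, 37 C, luminescence at 0–40 h.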
# [17] = biological target: Androgen receptor (Homo sapiens) (UniProt P10275); assay: qHTS assay to identify small molecule antagonists of the androgen receptor (AR) signaling pathway using the MDA cell line in the presence of 0.5 nM R1881 (AID 1259243); also: nearly all actives have a fitted effect of over 50% in size; also: potency is read from the fitted curve at half-maximal effect
# Method in brief: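 With R1881 held at 0.5 nM (final), compound effects on MMTV-luciferase expression in MDA-kb2 cells were scored by luminescence after a 16 hr, 37C incubation.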
# [18] = qHTS assay to identify small molecule agonists of the androgen receptor (AR) signaling pathway in the presence of an antagonist - cell viability counter screen (AID 1259379); also: nearly all actives have a fitted effect of over 25% in size; also: potency is read from the fitted curve at half-maximal effect
# Method in brief: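 MDA-kb2 viability measured by CellTiter-Fluor fluorescence in the same wells as the luciferase signal; nilutamide 3.0uM final; 15-point compound titration; 16 hr at 37C.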
# [19] = qHTS assay to identify small molecule phospholipidosis (PLD) inducers (AID 1259344; active = well fitted curve in the direction sought with a large enough effect; an effect the other way counts as inactive or inconclusive)
# Method in brief: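 Cells (HepG2, 900 per well) attach for 4 h, receive LipidTOX Red and compound together, incubate 24 h at 37 C, are fixed 30 min with paraformaldehyde/Hoechst, then imaged at one site per well.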
# Androgen receptor (Homo sapiens), sequence (P10275 whole entry, looked up): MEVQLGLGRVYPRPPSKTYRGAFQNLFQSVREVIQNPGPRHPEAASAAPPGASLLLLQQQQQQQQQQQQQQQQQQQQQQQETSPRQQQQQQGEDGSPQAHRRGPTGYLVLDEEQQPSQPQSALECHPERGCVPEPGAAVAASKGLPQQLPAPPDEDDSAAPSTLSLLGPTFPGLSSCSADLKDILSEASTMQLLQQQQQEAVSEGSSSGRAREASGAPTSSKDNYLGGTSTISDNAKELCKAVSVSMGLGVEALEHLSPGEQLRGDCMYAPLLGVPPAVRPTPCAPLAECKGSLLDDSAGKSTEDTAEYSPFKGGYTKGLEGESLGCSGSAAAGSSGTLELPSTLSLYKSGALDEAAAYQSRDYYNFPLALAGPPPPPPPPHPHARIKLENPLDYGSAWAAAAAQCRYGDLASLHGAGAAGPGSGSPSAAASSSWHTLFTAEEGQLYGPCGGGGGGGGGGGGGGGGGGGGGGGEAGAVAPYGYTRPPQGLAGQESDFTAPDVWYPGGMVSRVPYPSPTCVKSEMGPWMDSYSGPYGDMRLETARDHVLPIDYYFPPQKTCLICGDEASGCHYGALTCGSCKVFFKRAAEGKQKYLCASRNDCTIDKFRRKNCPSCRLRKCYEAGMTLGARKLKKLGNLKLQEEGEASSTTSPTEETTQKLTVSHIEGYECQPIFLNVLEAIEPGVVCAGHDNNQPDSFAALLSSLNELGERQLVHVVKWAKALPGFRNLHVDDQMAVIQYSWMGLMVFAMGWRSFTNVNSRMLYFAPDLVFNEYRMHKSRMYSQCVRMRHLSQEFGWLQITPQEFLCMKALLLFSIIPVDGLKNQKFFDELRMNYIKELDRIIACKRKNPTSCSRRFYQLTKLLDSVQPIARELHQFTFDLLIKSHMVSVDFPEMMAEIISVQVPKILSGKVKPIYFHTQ
# Estrogen receptor beta (Homo sapiens), sequence (Q92731 whole entry, looked up): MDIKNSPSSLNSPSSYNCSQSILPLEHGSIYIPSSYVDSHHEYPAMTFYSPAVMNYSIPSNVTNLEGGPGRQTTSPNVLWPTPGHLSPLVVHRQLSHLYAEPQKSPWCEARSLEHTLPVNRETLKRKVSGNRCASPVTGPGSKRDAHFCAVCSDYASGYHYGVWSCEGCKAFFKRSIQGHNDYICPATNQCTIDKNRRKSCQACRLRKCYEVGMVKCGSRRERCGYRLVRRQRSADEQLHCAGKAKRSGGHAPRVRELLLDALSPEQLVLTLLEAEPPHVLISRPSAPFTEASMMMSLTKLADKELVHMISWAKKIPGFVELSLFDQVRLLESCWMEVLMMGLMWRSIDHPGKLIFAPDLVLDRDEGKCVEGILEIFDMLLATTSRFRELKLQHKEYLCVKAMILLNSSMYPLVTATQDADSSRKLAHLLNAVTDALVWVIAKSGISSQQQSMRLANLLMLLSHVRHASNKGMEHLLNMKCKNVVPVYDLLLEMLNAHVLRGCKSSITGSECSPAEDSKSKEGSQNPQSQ
# Estrogen receptor (Homo sapiens), sequence (P03372 whole entry, looked up): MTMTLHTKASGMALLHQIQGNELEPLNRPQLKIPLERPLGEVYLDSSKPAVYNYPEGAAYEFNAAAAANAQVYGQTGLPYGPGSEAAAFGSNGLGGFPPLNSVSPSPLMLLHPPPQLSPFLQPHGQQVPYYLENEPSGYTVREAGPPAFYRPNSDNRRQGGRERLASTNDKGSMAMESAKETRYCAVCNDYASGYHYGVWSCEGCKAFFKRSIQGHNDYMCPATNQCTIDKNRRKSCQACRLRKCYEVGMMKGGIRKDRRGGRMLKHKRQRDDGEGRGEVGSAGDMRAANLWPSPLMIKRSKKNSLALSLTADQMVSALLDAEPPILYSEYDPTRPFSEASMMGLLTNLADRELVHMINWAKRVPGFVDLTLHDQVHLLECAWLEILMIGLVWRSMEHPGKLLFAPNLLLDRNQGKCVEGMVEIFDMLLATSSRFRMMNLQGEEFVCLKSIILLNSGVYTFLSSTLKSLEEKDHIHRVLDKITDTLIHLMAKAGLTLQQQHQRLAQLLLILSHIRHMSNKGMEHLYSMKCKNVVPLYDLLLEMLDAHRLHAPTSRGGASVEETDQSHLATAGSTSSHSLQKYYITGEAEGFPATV
smiles,measurement,setting,value
O=C1OC(O)C(C(Cl)Cl)=C1Cl (centres undefined),Potency,[1],inactive
same,Potency,[2],inactive
same,Potency,[3],inactive
same,Potency,[4],inactive
same,Potency,[5],inactive
same,Potency,[6],inactive
same,Potency,[7],inactive
same,Potency,[8],inactive
same,Potency,[9],44.6 µM (active)
same,Potency,[10],25.1 µM (active)
same,Potency,[11],5 µM (active)
same,outcome,[12],inactive
CCCCC/C=C\C=C\C(=O)OCC,Potency,[2],inactive
same,Potency,[3],inactive
same,Potency,[4],inactive
same,Potency,[13],inactive
same,Potency,[5],inactive
same,Potency,[6],inactive
same,Potency,[7],inactive
same,Potency,[8],inactive
same,Potency,[14],inactive
same,Potency,[15],inactive
CCCCCCCCCCCCCCCCCCNC(=O)OC1CCN(C(=O)OC[C@H](COC(=O)N(Cc2cccc[n+]2CC)C(=O)c2ccccc2OC)OC)CC1,Potency,[16],10.7 µM (active)
same,Potency,[1],21.3 µM (active)
same,Potency,[3],inactive
same,Potency,[13],inactive
same,Potency,[17],23.7 µM (active)
same,Potency,[6],29.8 µM (active)
same,Potency,[7],inactive
same,Potency,[8],inactive
same,Potency,[9],inactive
same,Potency,[10],inactive
same,Potency,[11],26.6 µM (active)
same,Potency,[18],26.6 µM (active)
CCCCCCOC(=O)c1cccnc1,Potency,[19],inactive
Oc1cccc2c(O)cccc12,Potency,[1],inactive
same,Potency,[2],inactive
same,Potency,[3],inactive
same,Potency,[4],inactive
same,Potency,[13],68.6 µM (active)
same,Potency,[5],inactive
same,Potency,[6],54.5 µM (active)
same,Potency,[7],inactive
same,Potency,[8],inactive
same,Potency,[10],30.6 µM (active)
same,Potency,[14],inactive
same,Potency,[11],10.9 µM (active)
same,Potency,[18],inactive
CCOC(=O)C1=NN(c2ccc(Cl)cc2Cl)C(C)(C(=O)OCC)C1 (centres undefined),Potency,[2],inactive
same,Potency,[3],inactive
same,Potency,[4],inactive
same,Potency,[13],inactive
same,Potency,[5],inactive
same,Potency,[17],30.6 µM (active)
same,Potency,[7],inactive
same,Potency,[8],inactive
same,Potency,[9],inactive
same,Potency,[10],inactive
same,Potency,[14],inactive
same,outcome,[12],inactive
same,Potency,[18],inactive
COc1cccc(-c2ccc(/C=C\CN3CCCCCC3)cc2Cl)c1,Potency,[16],43.4 µM (active)
same,Potency,[1],48.7 µM (active)
same,Potency,[3],inactive
same,Potency,[13],inactive
same,Potency,[7],inactive
same,Potency,[8],inactive
same,Potency,[11],10.8 µM (active)
same,outcome,[12],inactive
Cc1cc(=O)c(C(=O)N[C@@H](C(=O)N[C@@H]2C(=O)N3C(C(=O)O)=C(CSc4nnnn4C)CS[C@H]23)c2ccc(O)cc2)c[nH]1,Potency,[19],inactive
NC(N)=NCCCCN=C(N)N,Potency,[19],inactive
CCCCCCCCSCc1cc(C)c(O)c(CSCCCCCCCC)c1,Potency,[1],9.77 µM (active)
same,Potency,[2],inactive
same,Potency,[3],inactive
same,Potency,[4],inactive
same,Potency,[5],inactive
same,Potency,[17],inactive
same,Potency,[6],inactive
same,Potency,[8],inactive
same,Potency,[9],inactive
same,Potency,[14],inactive
CON=C1C[C@]2(C[C@@H]3C[C@@H](C/C=C(\C)C[C@@H](C)/C=C/C=C4\CO[C@@H]5[C@H](O)C(C)=C[C@@H](C(=O)O3)[C@]45O)O2)O[C@H](/C(C)=C/C(C)C)[C@H]1C,Potency,[19],inactive
O=C(Nc1ccccc1)c1cc(Cl)ccc1O,Potency,[1],inactive
same,Potency,[2],inactive
same,Potency,[3],inactive
same,Potency,[4],inactive
same,Potency,[5],17.2 µM (active)
same,Potency,[6],12.2 µM (active)
same,Potency,[7],0.686 µM (active)
same,Potency,[8],inactive
same,Potency,[10],54.5 µM (active)
same,Potency,[14],inactive
same,Potency,[11],15.4 µM (active)
same,Potency,[18],13.7 µM (active)
